Measurements published in ChEMBL document CHEMBL1157539, “Thousands of chemical starting points for antimalarial lead identification” (Nature, 2010).

The compounds below were run on Plasmodium falciparum (assay: GSK_TCMDC: Inhibition of Plasmodium falciparum Dd2 in whole red blood cells, using parasite LDH activity as an index of growth. Test compounds present at 2uM).
Format: functional

SMILES | Inhibition
Cl.FC(F)(F)c1ccccc1OCc1cc(-c2ccncc2)c(COc2ccccc2C(F)(F)F)cc1C1=CCNCC1 | 81%
Cn1nc(-c2ccc(NC(=O)Nc3cc(C(F)(F)F)ccc3F)cc2)c2cnc(NCCCCN3CCCC3)nc21.O=C(O)C(F)(F)F | 74%
Cc1cc(=NN=Cc2ccccc2)c2cc(F)ccc2[nH]1 | 94%
O=S(=O)(Nc1ccc(CCN2CCC(N3CCCCC3)CC2)cc1)c1ccc2ccccc2c1 | 80%

What follows are compounds tested on HepG2 (assay: GSK_TCMDC: Percent inhibition of human HepG2 cell line. Test compounds present at 10uM.).
Format: functional

SMILES | Inhibition
Cn1nc(-c2ccc(CNC3CCc4ccccc43)cc2)c2cnc(NCCCN3CCCC3)nc21 (configuration not stated) | 27%
O=C(NCCCCCN1CCCN(C(=O)Nc2ccc(F)c(C(F)(F)F)c2)CC1)C1CC1c1ccc(Cl)c(Cl)c1 (configuration not stated) | 61%
CCc1cc2c(O)c([N+](=O)[O-])c(=O)oc2cc1OCCCCCOc1cc2oc(=O)c([N+](=O)[O-])c(O)c2cc1CC | 11%
CC[C@H](C)CNC(=O)c1cccc(-c2cccc(CNCC3CNCCCO3)c2)n1.O=C(O)C(F)(F)F (some centres not stated) | 15%
COc1ccccc1C1CCN(C2CCC(NC(=O)/C=C/c3ccc4c(c3)OC(F)(F)O4)CC2)CC1 (configuration not stated) | 52%
O=C(O)c1ccc2nc(-c3ccccn3)c(-c3ccccn3)nc2c1 | 3%
COc1ccc(-c2ccc(NC(=O)c3cccc(C#N)c3)cc2)cc1CN1CCNCC1.O=C(O)C(F)(F)F | 30%
CCc1cc(C(=O)c2cccc(C)c2)c(NC(=O)CN2CCN(C(=O)c3ccco3)CC2)s1 | 0%
COc1ccc(OCC(O)CN(Cc2ccccc2OC)C(=O)Nc2ccc(Br)cc2)cc1 (configuration not stated) | 8%
CCCN(Cc1ccc(OCC)cc1)Cc1cc(=O)c2cc(Cl)ccc2[nH]1 | 47%
CCN(CC)CCN(Cc1ccc(-c2ccc(C(F)(F)F)cc2)cc1)C(=O)Cn1c(CCc2c(F)cccc2F)nc(=O)c2ccccc21.O=C(O)C(O)C(O)C(=O)O | 36%
Cl.O=c1cc(NCCNCc2cccc(-c3ccccc3)c2)[nH]c2ccccc12 | 0%
Cc1ccc2nc3c(cc(C(=O)NCCc4ccccc4)c(=N)n3CCCOC(C)C)c(=O)n2c1 | 15%
Cc1cc(O)c(CN(C)Cc2ccc(N(C)C)cc2)cc1C(C)C | 3%
C=CCOC(=O)N1CCC(CNCc2cccc(-c3ccc(-c4nc5cccc(C)c5[nH]4)s3)c2)C1.O=C(O)C(F)(F)F (configuration not stated) | 11%
CCOC(=O)c1ccc(-c2cnoc2-c2cc(CC)c(OC)cc2O)o1 | 12%
CS(=O)(=O)c1cccc(-c2cnc(N)c3cc(-c4ccc5c(c4)OCO5)ccc23)c1.O=CO | 37%

SMILES | Inhibition
Oc1ccc2ccccc2c1C=NNc1nc(=Nc2ccccc2)nc(N2CCOCC2)[nH]1 | 66%
CCCCCCCNC(=O)NCC1CCCN(CCCCCNC(=O)/C=C/c2ccc(Cl)c(Cl)c2)C1 (configuration not stated) | 98%
C#CCOc1ccc2ccccc2c1CNCCCCCCNCc1c(OCC#C)ccc2ccccc12.CS(=O)(=O)O | 100%
O=C(/C=C/c1ccc(Cl)cc1)NCCCCCN1CCC(C(=O)Nc2cccc(Cl)c2)CC1 | 22%
COc1ccc2c(=NN=CC=Cc3ccccc3)cc(C)[nH]c2c1 | 18%
COc1cc(Nc2nccc(N3CCC(NC(=O)c4cccc(C#N)c4)C3)n2)cc(OC)c1OC (configuration not stated) | 13%
COc1ccc2ncc(F)c(CCN3C[C@H](CNCc4cc(F)c5c(c4)NC(=O)CO5)[C@H](O)C3)c2n1.Cl | 3%
O=C(Nc1cccc(C(F)(F)F)c1)Nc1ccc(Cl)c(C(F)(F)F)c1 | 0%
c1nc2nc3c(c(Nc4ccc5c(c4)CCC5)n2n1)CCC3 | 0%
CCN(CC)CCCNc1nccc(N2CCc3ncnc(Nc4ccc(OCc5cccc(F)c5)c(Cl)c4)c3C2)n1 | 100%
CN(C)CCCNCCS(=O)(=O)c1cccc(Nc2ccc(-c3cccc(N(C)C)c3)cn2)c1 | 19%
CCCCc1ccc(NC(=O)Nc2cccc(CCNCc3ccccc3)c2)cc1.O=C(O)C(F)(F)F | 3%
NC(=O)c1ccsc1NC(=O)CNC(c1ccccc1)c1ccccc1 | 8%
O=C(Nc1cccc(CN2CCCN(Cc3ccc(F)cc3)CC2)c1)c1cc2ccccc2s1.O=C(O)C(F)(F)F | 29%
Cc1cc(-c2cccc(CNCc3ccc(F)cc3)c2)ccc1S(=O)(=O)NCCN1CCCC1.O=C(O)C(F)(F)F | 49%
Cc1cc(C(F)(F)F)n2nc(C(=O)N(Cc3cncn3Cc3ccccc3F)CC3CC3)cc2n1 | 0%
